Test results as given in the supplement of paper PMC4466140.

B1: unnamed (peptide)
chain: KFIPSRPAPKPPSSA

Target: AgAbp1
Assay: SPOT peptide array binding signal intensity (averaged, normalized) (arbitrary units (background-subtracted, floor 0; scale differs between SH3 domains)); higher = stronger binding of the SH3 domain to the peptide
Experimental: (§1)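 GST-tagged SH3 domains from S. cerevisiae (Sc), A. gossypii (Ag), C. albicans (Ca) and S. pombe (Sp) were incubated at 10 ug/ml overnight at 4 C on cellulose SPOT membranes carrying 292 synthetic 15-mer peptides mined from the S. cerevisiae proteome (cysteines replaced by serines). Binding was detected with anti-GST antibody, HRP secondary and chemiluminescence, quantified with Genespotter, and reported as normalized spot intensities averaged over biological replicates.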

Binder | SPOT peptide array binding signal intensity
B1 | 1640

Target: AgBbc1
Assay: as above
Experimental: as §1

Binder | SPOT peptide array binding signal intensity
B1 | 1210

Target: AgBem1-D1
Assay: as above
Experimental: as §1

Binder | SPOT peptide array binding signal intensity
B1 | 98

Target: AgBzz1-D1
Assay: as above
Experimental: as §1

Binder | SPOT peptide array binding signal intensity
B1 | 70

Target: AgBzz1-D2
Assay: as above
Experimental: as §1

Binder | SPOT peptide array binding signal intensity
B1 | 69.5

Target: AgCyk3
Assay: as above
Experimental: as §1

Binder | SPOT peptide array binding signal intensity
B1 | ≤ 0

Target: AgFus1
Assay: as above
Experimental: as §1

Binder | SPOT peptide array binding signal intensity
B1 | ≤ 0

Target: AgHof1
Assay: as above
Experimental: as §1

Binder | SPOT peptide array binding signal intensity
B1 | 26.2

Target: AgHse1
Assay: as above
Experimental: as §1

Binder | SPOT peptide array binding signal intensity
B1 | 37

Target: AgLsb1
Assay: as above
Experimental: as §1

Binder | SPOT peptide array binding signal intensity
B1 | 674

Target: AgLsb4
Assay: as above
Experimental: as §1

Binder | SPOT peptide array binding signal intensity
B1 | 30.5

Target: AgMyo5
Assay: as above
Experimental: as §1

Binder | SPOT peptide array binding signal intensity
B1 | 1380

Target: AgNbp2
Assay: as above
Experimental: as §1

Binder | SPOT peptide array binding signal intensity
B1 | 11400

Target: AgRvs167
Assay: as above
Experimental: as §1

Binder | SPOT peptide array binding signal intensity
B1 | 5.5

Target: AgSho1
Assay: as above
Experimental: as §1

Binder | SPOT peptide array binding signal intensity
B1 | ≤ 0

Target: AgSla1-D1-D2
Assay: as above
Experimental: as §1

Binder | SPOT peptide array binding signal intensity
B1 | 51

Target: AgSla1-D3
Assay: as above
Experimental: as §1

Binder | SPOT peptide array binding signal intensity
B1 | 1

Target: CaAbp1-D1
Assay: as above
Experimental: as §1

Binder | SPOT peptide array binding signal intensity
B1 | 1850

Target: CaAbp1-D2
Assay: as above
Experimental: as §1

Binder | SPOT peptide array binding signal intensity
B1 | 1020

Target: CaBbc1
Assay: as above
Experimental: as §1

Binder | SPOT peptide array binding signal intensity
B1 | 1910

Target: CaBem1-D1
Assay: as above
Experimental: as §1

Binder | SPOT peptide array binding signal intensity
B1 | 1550

Target: CaBzz1-D1
Assay: as above
Experimental: as §1

Binder | SPOT peptide array binding signal intensity
B1 | 1780

Target: CaBzz1-D2
Assay: as above
Experimental: as §1

Binder | SPOT peptide array binding signal intensity
B1 | 1310

Target: CaCyk3
Assay: as above
Experimental: as §1

Binder | SPOT peptide array binding signal intensity
B1 | 46

Target: CaFus1
Assay: as above
Experimental: as §1

Binder | SPOT peptide array binding signal intensity
B1 | 75

Target: CaHof1
Assay: as above
Experimental: as §1

Binder | SPOT peptide array binding signal intensity
B1 | ≤ 0

Target: CaHse1
Assay: as above
Experimental: as §1

Binder | SPOT peptide array binding signal intensity
B1 | 2.25

Target: CaLsb1
Assay: as above
Experimental: as §1

Binder | SPOT peptide array binding signal intensity
B1 | ≤ 0

Target: CaLsb4
Assay: as above
Experimental: as §1

Binder | SPOT peptide array binding signal intensity
B1 | 190

Target: CaMyo5
Assay: as above
Experimental: as §1

Binder | SPOT peptide array binding signal intensity
B1 | 24

Target: CaNbp2
Assay: as above
Experimental: as §1

Binder | SPOT peptide array binding signal intensity
B1 | 6170

Target: CaRvs167
Assay: as above
Experimental: as §1

Binder | SPOT peptide array binding signal intensity
B1 | 51

Target: CaRvs167-3
Assay: as above
Experimental: as §1

Binder | SPOT peptide array binding signal intensity
B1 | 2

Target: CaSho1
Assay: as above
Experimental: as §1

Binder | SPOT peptide array binding signal intensity
B1 | ≤ 0

Target: CaSla1-D1-D2
Assay: as above
Experimental: as §1

Binder | SPOT peptide array binding signal intensity
B1 | 1010

Target: CaSla1-D3
Assay: as above
Experimental: as §1

Binder | SPOT peptide array binding signal intensity
B1 | 65.5

Target: ScAbp1
Assay: as above
Experimental: as §1

Binder | SPOT peptide array binding signal intensity
B1 | 323

Target: ScBbc1
Assay: as above
Experimental: as §1

Binder | SPOT peptide array binding signal intensity
B1 | 716

Target: ScBem1-D1
Assay: as above
Experimental: as §1

Binder | SPOT peptide array binding signal intensity
B1 | ≤ 0

Target: ScBzz1-D1
Assay: as above
Experimental: as §1

Binder | SPOT peptide array binding signal intensity
B1 | 87

Target: ScBzz1-D2
Assay: as above
Experimental: as §1

Binder | SPOT peptide array binding signal intensity
B1 | 8

Target: ScCyk3
Assay: as above
Experimental: as §1

Binder | SPOT peptide array binding signal intensity
B1 | 1

Target: ScFus1
Assay: as above
Experimental: as §1

Binder | SPOT peptide array binding signal intensity
B1 | 0.5

Target: ScHof1
Assay: as above
Experimental: as §1

Binder | SPOT peptide array binding signal intensity
B1 | 1

Target: ScHse1
Assay: as above
Experimental: as §1

Binder | SPOT peptide array binding signal intensity
B1 | ≤ 0

Target: ScLsb1
Assay: as above
Experimental: as §1

Binder | SPOT peptide array binding signal intensity
B1 | 51.8

Target: ScLsb2
Assay: as above
Experimental: as §1

Binder | SPOT peptide array binding signal intensity
B1 | 288

Target: ScLsb3
Assay: as above
Experimental: as §1

Binder | SPOT peptide array binding signal intensity
B1 | 982

Target: ScLsb4
Assay: as above
Experimental: as §1

Binder | SPOT peptide array binding signal intensity
B1 | 13

Target: ScMyo3
Assay: as above
Experimental: as §1

Binder | SPOT peptide array binding signal intensity
B1 | 2740

Target: ScMyo5
Assay: as above
Experimental: as §1

Binder | SPOT peptide array binding signal intensity
B1 | 1420

Target: ScNbp2
Assay: as above
Experimental: as §1

Binder | SPOT peptide array binding signal intensity
B1 | 8490

Target: ScPex13
Assay: as above
Experimental: as §1

Binder | SPOT peptide array binding signal intensity
B1 | 2800

Target: ScRvs167
Assay: as above
Experimental: as §1

Binder | SPOT peptide array binding signal intensity
B1 | 396

Target: ScSho1
Assay: as above
Experimental: as §1

Binder | SPOT peptide array binding signal intensity
B1 | 18

Target: ScSla1-D1-D2
Assay: as above
Experimental: as §1

Binder | SPOT peptide array binding signal intensity
B1 | 1290

Target: ScSla1-D3
Assay: as above
Experimental: as §1

Binder | SPOT peptide array binding signal intensity
B1 | 769

Target: SpAbp1-D1
Assay: as above
Experimental: as §1

Binder | SPOT peptide array binding signal intensity
B1 | 602

Target: SpBbc1
Assay: as above
Experimental: as §1

Binder | SPOT peptide array binding signal intensity
B1 | 110

Target: SpBzz1-D1
Assay: as above
Experimental: as §1

Binder | SPOT peptide array binding signal intensity
B1 | 1050

Target: SpBzz1-D2
Assay: as above
Experimental: as §1

Binder | SPOT peptide array binding signal intensity
B1 | 32.8

Target: SpCyk3
Assay: as above
Experimental: as §1

Binder | SPOT peptide array binding signal intensity
B1 | ≤ 0

Target: SpHof1
Assay: as above
Experimental: as §1

Binder | SPOT peptide array binding signal intensity
B1 | 9.75

Target: SpHof1-2
Assay: as above
Experimental: as §1

Binder | SPOT peptide array binding signal intensity
B1 | 9.25

Target: SpHof1-3
Assay: as above
Experimental: as §1

Binder | SPOT peptide array binding signal intensity
B1 | 144

Target: SpHse1
Assay: as above
Experimental: as §1

Binder | SPOT peptide array binding signal intensity
B1 | 140

Target: SpLsb1
Assay: as above
Experimental: as §1

Binder | SPOT peptide array binding signal intensity
B1 | 62

Target: SpLsb4
Assay: as above
Experimental: as §1

Binder | SPOT peptide array binding signal intensity
B1 | 865

Target: SpMyo1
Assay: as above
Experimental: as §1

Binder | SPOT peptide array binding signal intensity
B1 | 3260

Target: SpNbp2
Assay: as above
Experimental: as §1

Binder | SPOT peptide array binding signal intensity
B1 | 1060

Target: SpPex13
Assay: as above
Experimental: as §1

Binder | SPOT peptide array binding signal intensity
B1 | 90

Target: SpRvs167
Assay: as above
Experimental: as §1

Binder | SPOT peptide array binding signal intensity
B1 | 319

Target: SpSla1-D1-D2
Assay: as above
Experimental: as §1

Binder | SPOT peptide array binding signal intensity
B1 | ≤ 0

Target: SpSla1-D3
Assay: as above
Experimental: as §1

Binder | SPOT peptide array binding signal intensity
B1 | ≤ 0
